# Assay results published in PubChem BioAssay (EPA / NIEHS).
# Inconclusive results are not listed. Calls of active or inactive are those of the source. Rule for the calls, unless noted: active = hit-call score of the fitted dose curve at least 0.9, where 1 is the maximum; inactive = score below 0.9.
# Experiments:
# [1] = target: Hepatocyte nuclear factor 4-alpha (Homo sapiens) (UniProt P41235); assay: ATG_HNF4a_TRANS: Attagene TRANS-FACTORIAL HepG2 Assay for human Hepatocyte Nuclear Factor 4 alpha (HNF4a) (AID 2282982; active = hit-call score of the fitted dose curve at least 0.9, where 1 is the maximum); details: HepG2 HNF4a transactivation reporter, mRNA readout
# In short: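 Activity of an exogenous HNF4a–Gal4 fusion scored as induced GAL4-UAS reporter transcripts after 24 h chemical exposure of transfected human HepG2 cells. Read-out via RT-PCR with 6-FAM labelling and capillary electrophoresis; rise over DMSO baseline.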
# [2] = ATG_M_06_TRANS: Attagene TRANS-FACTORIAL HepG2 Assay for M06 Transcription Factor (Internal Marker) (AID 2282983; active = hit-call score of the fitted dose curve at least 0.9, where 1 is the maximum); details: HepG2 Attagene TRANS M06 internal marker reporter
# In short: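 Human liver HepG2 cells bearing transiently transfected chimeric NR-GAL4 reporter units were treated with chemicals for 24 h. Total RNA was reverse-transcribed, reporter sequences amplified and labelled, then quantified by capillary electrophoresis. Activity was fitted upward relative to DMSO.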
# [3] = ATG_M_32_TRANS: Attagene TRANS-FACTORIAL HepG2 Assay for M32 Transcription Factor (Internal Marker) (AID 2282984; active = hit-call score of the fitted dose curve at least 0.9, where 1 is the maximum;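 note: transcript level of a background control reporter unit measured by RT-PCR and capillary electrophoresis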); details: HepG2 Attagene TRANS M32 internal marker reporter
# In short: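 Internal background reporter in transfected HepG2: after 24 h chemical exposure, RNA reverse-transcribed, reporter cDNA amplified, fluorescently labelled and HpaI-cut, then sized by capillary electrophoresis. Gain of signal fitted against DMSO control.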
# [4] = target: Nuclear receptor subfamily 4 group A member 2 (Homo sapiens) (UniProt P43354); assay: ATG_NURR1_TRANS: Attagene TRANS-FACTORIAL HepG2 Assay for human Nuclear Receptor Related Protein 1 (NURR1) (AID 2282985; active = hit-call score of the fitted dose curve at least 0.9, where 1 is the maximum); details: HepG2 Attagene TRANS reporter, mRNA readout
# In short: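 Reporter transcript induction, measured by RT-PCR with fluorescent labelling, HpaI digestion and capillary electrophoresis, after 24 hr dosing of human HepG2 cells transiently expressing an exogenous NR-Gal4 fusion with GAL4-UAS-driven reporters; DMSO as baseline.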
# [5] = target: Transcriptional activator Myb (Homo sapiens) (UniProt P10242); assay: ATG_Myb_CIS: Attagene CIS-FACTORIAL HepG2 Assay for human Myeloblastosis (Myb) Proto-Oncogene Transcription Factor (AID 2282986); details: HepG2 Attagene CIS-FACTORIAL Myb reporter transcription; actives raise or lower the signal
# In short: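 After 24 h of compound dosing, total RNA from transfected HepG2 cells is reverse-transcribed and the reporter sequences amplified, labeled and separated by capillary electrophoresis. Values come from bidirectional fitting against DMSO.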
# [6] = target: Nuclear respiratory factor 1 (Homo sapiens) (UniProt Q16656); assay: ATG_NRF1_CIS: Attagene CIS-FACTORIAL HepG2 Assay for human Nuclear Respiratory Factor 1 (NRF1) Orphan Gene (AID 2282987); details: HepG2 NRF1 cis-element reporter, Attagene multiplex; actives raise or lower the signal
# In short: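 Measured: fluorescent reporter-specific RT-PCR products from transfected HepG2 cells, separated by capillary electrophoresis. Exposure lasted 24 h. Analysis used bidirectional curve fitting with DMSO as negative control.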
# [7] = ATG_NFI_CIS: Attagene CIS-FACTORIAL HepG2 Assay for human Nuclear Factor I (NFI) (AID 2282989); details: HepG2 cis-regulatory reporter, NFI response element transcription; actives raise or lower the signal
# In short: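 HepG2, transient MRTU, 24 h exposure; RNA→cDNA→PCR→FAM label→HpaI→CE fluorescence. Bidirectional fit, DMSO = baseline.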
# [8] = target: Myc proto-oncogene protein (Homo sapiens) (UniProt P01106); assay: ATG_Myc_CIS: Attagene CIS-FACTORIAL HepG2 Assay for human Myelocytomatosis (Myc) Proto-Oncogene Transcription Factor (AID 2282990); details: HepG2, Attagene cis-reporter transcription factor activity; actives raise or lower the signal
# In short: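 After 24 h chemical treatment of HepG2 cells carrying multiplexed cis-regulated reporter constructs, reporter transcripts quantified by RT-PCR and capillary electrophoresis of fluorescent fragments. Gain or loss fitted against DMSO baseline.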
# [9] = ATG_NF_kB_CIS: Attagene CIS-FACTORIAL HepG2 Assay for human Nuclear Factor Kappa B (NF-kB) (AID 2282991); details: HepG2 Attagene cis-factorial NF-kB reporter mRNA; actives raise or lower the signal
# In short: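 Fluorescence of labelled RT-PCR products separated by capillary electrophoresis gives reporter mRNA levels from transfected HepG2 cells exposed 24 h; values are fitted in both directions relative to DMSO.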
# [10] = ATG_NRF2_ARE_CIS: Attagene CIS-FACTORIAL HepG2 Assay for human Nuclear Factor Erythroid 2 Related Factor 2 (NFR2) response to Antioxidant Response Elements (ARE) (AID 2282992); details: HepG2 Attagene ARE/NRF2 reporter, transcription factor activity; actives raise or lower the signal
# In short: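 Endogenous transcription factor activity read out as reporter transcript levels (RT-PCR plus capillary electrophoresis, fluorescence) in transiently transfected HepG2 cells. Measured at 24 h after dosing; gain or loss of signal fitted versus DMSO.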
# [11] = ATG_Oct_MLP_CIS: Attagene CIS-FACTORIAL HepG2 Assay for human Octamer-Binding Transcription Factor (Oct) (AID 2282993); details: HepG2 Attagene cis-factorial Oct reporter, mRNA; actives raise or lower the signal
# In short: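 Multiplexed cis-reporter assay in human liver HepG2 cells, 24 h incubation. Reporter RNA amplified and labelled, then resolved by capillary electrophoresis; DMSO serves as negative control and baseline.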
# [12] = target: Cellular tumor antigen p53 (Homo sapiens) (UniProt P04637); assay: ATG_p53_CIS: Attagene CIS-FACTORIAL HepG2 Assay for human p53 Transcription Factor (AID 2282994); details: HepG2 p53 cis-element reporter, Attagene mRNA; actives raise or lower the signal
# In short: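 Endogenous p53 activity read in transiently transfected HepG2 from a cis-element-driven reporter transcript after 24 h exposure. RNA reverse-transcribed, PCR-amplified, fluorescently labelled and sized by capillary electrophoresis; gain or loss fitted against DMSO baseline.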
# [13] = target: human Peroxisome Proliferator-activated Receptor alpha (PPARa), PPARA (gene 5465) (UniProt Q07869); assay: ATG_PPARa_TRANS: Attagene TRANS-FACTORIAL HepG2 Assay for human Peroxisome Proliferator-activated Receptor alpha (PPARa) (AID 2283001; active = hit-call score of the fitted dose curve at least 0.9, where 1 is the maximum)
# In short: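 Reporter transcripts quantified by RT-PCR plus capillary electrophoresis after 24 h treatment, fitted upward relative to DMSO. Cells: human HepG2 transiently carrying multiple GAL4-UAS reporter units driven by NR-Gal4 chimeras.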
# [14] = BSK_3C_TissueFactor: BioMAP Diversity Plus: 3C Assay for Tissue Factor Biomarker Activity (AID 2282997); details: BioMAP 3C HUVEC, tissue factor biomarker readout; actives raise or lower the signal
# In short: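 Cells used were primary human umbilical vein endothelial cells. They were dosed with chemical, and after 24 h Tissue Factor was quantified by ELISA. Curves were fitted bidirectionally with DMSO as baseline.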
# [15] = BSK_3C_uPAR: BioMAP Diversity Plus: 3C Assay for Urokinase-type plasminogen activator receptor (uPAR) Biomarker Activity (AID 2282998); details: BioMAP 3C HUVEC, uPAR biomarker ELISA; actives raise or lower the signal
# In short: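 Dose primary human umbilical vein endothelial cells, incubate 24 h, measure cell-surface uPAR by ELISA, then fit the signal in both directions against the DMSO negative control.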
# [16] = BSK_4H_Eotaxin3: BioMAP Diversity Plus: 4H Assay for Eotaxin 3 Biomarker Activity (AID 2283000); details: primary human endothelial cells (HUVEC); actives raise or lower the signal
# In short: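 Endothelial primary cells (human umbilical vein) exposed to compound for 24 h. ELISA detection of Eotaxin-3.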
# [17] = read-out: Intercellular Adhesion Molecule 1 (ICAM1), ICAM1 (gene 3383); assay: BSK_3C_ICAM1: BioMAP Diversity Plus: 3C Assay for Intercellular Adhesion Molecule 1 (ICAM1) Biomarker Activity (AID 2283003); details: primary human endothelial cells (HUVEC); actives raise or lower the signal
# In short: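 ELISA readout of ICAM1 in human umbilical vein endothelial cells in the 3C system, taken 24 h post-dose. Gain or loss of signal versus DMSO was fitted in both directions, with SRB total-protein staining run in parallel.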
# [18] = target: human Retinoic Acid Receptor beta (RARb), RARB (gene 5915) (UniProt P10826); assay: ATG_RARb_TRANS: Attagene TRANS-FACTORIAL HepG2 Assay for human Retinoic Acid Receptor beta (AID 2283004; active = hit-call score of the fitted dose curve at least 0.9, where 1 is the maximum)
# In short: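 HepG2, transient MRTU transfection, NR–Gal4 chimera, 24 h treatment; RT-PCR plus CE fluorescence detection of reporter mRNA; gain of signal vs DMSO.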
# [19] = target: human Peroxisome Proliferator-activated Receptor delta (PPARd), PPARD (gene 5467) (UniProt Q03181); assay: ATG_PPARd_TRANS: Attagene TRANS-FACTORIAL HepG2 Assay for human Peroxisome Proliferator-activated Receptor delta (PPARd) (AID 2283002; active = hit-call score of the fitted dose curve at least 0.9, where 1 is the maximum)
# In short: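 Read-out is induced reporter mRNA, quantified by RT-PCR with fluorescent labelling and capillary electrophoresis after 24 h dosing. Cells are HepG2 transiently carrying multiple GAL4-UAS reporter units driven by exogenous NR-GAL4 chimeras; DMSO serves as baseline.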
# Sequence of Hepatocyte nuclear factor 4-alpha (Homo sapiens) (P41235 whole entry, looked up, the tested form may be a part): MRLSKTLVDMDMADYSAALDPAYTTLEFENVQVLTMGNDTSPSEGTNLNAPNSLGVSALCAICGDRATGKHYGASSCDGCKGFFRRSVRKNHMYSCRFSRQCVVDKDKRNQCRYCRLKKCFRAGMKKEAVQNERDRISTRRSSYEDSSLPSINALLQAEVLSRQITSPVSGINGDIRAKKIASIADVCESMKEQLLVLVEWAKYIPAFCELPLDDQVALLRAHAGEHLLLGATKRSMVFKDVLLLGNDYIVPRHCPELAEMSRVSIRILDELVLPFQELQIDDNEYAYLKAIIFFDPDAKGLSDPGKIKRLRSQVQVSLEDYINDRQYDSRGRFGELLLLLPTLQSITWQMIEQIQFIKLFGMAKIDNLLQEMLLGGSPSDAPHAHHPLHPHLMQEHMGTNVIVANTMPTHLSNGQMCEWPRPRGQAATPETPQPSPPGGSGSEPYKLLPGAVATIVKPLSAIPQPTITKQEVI
# Sequence of human Peroxisome Proliferator-activated Receptor alpha (PPARa), PPARA (gene 5465) (Q07869 whole entry, looked up, the tested form may be a part): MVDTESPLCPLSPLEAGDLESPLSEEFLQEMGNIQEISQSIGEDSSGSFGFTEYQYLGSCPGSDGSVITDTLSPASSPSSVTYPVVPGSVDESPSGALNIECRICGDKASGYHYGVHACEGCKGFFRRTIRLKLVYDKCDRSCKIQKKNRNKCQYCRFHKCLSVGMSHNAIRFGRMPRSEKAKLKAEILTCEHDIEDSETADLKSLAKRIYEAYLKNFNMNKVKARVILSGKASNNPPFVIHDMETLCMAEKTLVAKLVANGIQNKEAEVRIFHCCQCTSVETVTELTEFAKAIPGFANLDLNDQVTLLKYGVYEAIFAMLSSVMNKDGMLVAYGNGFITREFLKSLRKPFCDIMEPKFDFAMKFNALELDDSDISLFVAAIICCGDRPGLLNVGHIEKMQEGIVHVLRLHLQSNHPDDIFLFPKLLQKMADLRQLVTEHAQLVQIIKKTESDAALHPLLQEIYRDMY
# Sequence of Transcriptional activator Myb (Homo sapiens) (P10242 whole entry, looked up): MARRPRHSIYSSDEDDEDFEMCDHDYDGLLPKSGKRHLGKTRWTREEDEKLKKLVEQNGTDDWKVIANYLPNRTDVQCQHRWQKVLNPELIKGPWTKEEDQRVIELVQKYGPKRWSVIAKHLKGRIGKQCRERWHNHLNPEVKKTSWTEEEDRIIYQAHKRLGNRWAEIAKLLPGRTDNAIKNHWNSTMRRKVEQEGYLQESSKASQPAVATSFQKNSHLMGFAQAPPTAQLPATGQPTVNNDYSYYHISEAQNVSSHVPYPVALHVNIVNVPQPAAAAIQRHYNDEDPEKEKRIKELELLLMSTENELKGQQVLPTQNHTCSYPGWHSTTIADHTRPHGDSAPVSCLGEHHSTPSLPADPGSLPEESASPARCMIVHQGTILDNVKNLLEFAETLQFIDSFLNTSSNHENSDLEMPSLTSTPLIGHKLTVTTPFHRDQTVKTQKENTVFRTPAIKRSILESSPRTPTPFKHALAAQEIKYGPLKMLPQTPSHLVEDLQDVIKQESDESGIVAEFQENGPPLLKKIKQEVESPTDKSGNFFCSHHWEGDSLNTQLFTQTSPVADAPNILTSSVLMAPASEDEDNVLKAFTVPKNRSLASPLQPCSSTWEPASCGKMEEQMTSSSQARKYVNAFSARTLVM
# Sequence of Nuclear receptor subfamily 4 group A member 2 (Homo sapiens) (P43354 whole entry, looked up, the tested form may be a part): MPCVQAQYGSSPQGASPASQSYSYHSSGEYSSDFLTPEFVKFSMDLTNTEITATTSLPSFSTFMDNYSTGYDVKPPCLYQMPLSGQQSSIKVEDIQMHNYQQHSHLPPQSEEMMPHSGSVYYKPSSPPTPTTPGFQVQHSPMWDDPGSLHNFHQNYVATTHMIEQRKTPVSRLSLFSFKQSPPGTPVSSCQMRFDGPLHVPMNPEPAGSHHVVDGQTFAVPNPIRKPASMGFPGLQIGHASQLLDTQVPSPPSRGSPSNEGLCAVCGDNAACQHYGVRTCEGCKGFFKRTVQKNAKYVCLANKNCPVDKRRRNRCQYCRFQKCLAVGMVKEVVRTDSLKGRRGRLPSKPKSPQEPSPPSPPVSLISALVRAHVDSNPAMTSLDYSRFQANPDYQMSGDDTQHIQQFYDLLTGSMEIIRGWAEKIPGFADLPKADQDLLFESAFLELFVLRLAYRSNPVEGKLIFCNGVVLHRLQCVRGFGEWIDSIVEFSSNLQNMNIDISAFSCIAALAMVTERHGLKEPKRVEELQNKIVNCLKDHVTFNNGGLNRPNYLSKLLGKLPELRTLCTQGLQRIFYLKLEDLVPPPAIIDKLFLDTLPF
# Sequence of Myc proto-oncogene protein (Homo sapiens) (P01106 whole entry, looked up, the tested form may be a part): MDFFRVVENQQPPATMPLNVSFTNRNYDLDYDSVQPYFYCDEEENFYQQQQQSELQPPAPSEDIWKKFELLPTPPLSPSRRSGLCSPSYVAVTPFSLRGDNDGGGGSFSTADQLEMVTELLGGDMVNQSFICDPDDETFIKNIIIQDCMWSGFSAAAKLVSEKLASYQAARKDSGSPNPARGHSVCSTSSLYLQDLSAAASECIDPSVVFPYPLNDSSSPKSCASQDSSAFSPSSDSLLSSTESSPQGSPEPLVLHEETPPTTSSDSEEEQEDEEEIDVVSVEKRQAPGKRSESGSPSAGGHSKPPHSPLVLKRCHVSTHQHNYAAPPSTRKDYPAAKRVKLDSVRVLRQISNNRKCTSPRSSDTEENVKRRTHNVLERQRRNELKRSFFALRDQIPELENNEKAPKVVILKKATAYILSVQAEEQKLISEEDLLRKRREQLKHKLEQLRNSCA
# Sequence of Cellular tumor antigen p53 (Homo sapiens) (P04637 whole entry, looked up): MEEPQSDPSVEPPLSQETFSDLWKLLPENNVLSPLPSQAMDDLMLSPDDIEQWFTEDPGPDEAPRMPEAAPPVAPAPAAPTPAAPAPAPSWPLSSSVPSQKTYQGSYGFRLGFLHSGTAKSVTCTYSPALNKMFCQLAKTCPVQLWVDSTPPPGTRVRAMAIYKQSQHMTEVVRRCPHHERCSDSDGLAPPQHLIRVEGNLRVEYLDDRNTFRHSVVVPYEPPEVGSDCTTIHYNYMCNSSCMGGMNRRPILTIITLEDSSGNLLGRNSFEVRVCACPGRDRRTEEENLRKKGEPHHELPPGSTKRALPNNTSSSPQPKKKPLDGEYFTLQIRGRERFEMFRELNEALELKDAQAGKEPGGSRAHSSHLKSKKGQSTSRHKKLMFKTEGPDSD
# Sequence of Nuclear respiratory factor 1 (Homo sapiens) (Q16656 whole entry, looked up): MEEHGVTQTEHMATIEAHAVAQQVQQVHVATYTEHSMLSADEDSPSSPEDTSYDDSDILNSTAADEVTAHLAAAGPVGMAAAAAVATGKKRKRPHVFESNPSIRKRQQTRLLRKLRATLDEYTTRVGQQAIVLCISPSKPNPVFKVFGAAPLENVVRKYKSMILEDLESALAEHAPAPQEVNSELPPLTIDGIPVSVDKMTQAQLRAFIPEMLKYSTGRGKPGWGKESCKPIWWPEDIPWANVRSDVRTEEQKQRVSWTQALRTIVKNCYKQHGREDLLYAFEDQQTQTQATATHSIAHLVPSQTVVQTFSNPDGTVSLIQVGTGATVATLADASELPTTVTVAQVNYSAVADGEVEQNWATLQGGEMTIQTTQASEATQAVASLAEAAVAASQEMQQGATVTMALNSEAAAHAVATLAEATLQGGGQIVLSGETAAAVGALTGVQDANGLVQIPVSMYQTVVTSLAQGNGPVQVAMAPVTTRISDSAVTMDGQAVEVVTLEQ
# Sequence of human Retinoic Acid Receptor beta (RARb), RARB (gene 5915) (P10826 whole entry, looked up, the tested form may be a part): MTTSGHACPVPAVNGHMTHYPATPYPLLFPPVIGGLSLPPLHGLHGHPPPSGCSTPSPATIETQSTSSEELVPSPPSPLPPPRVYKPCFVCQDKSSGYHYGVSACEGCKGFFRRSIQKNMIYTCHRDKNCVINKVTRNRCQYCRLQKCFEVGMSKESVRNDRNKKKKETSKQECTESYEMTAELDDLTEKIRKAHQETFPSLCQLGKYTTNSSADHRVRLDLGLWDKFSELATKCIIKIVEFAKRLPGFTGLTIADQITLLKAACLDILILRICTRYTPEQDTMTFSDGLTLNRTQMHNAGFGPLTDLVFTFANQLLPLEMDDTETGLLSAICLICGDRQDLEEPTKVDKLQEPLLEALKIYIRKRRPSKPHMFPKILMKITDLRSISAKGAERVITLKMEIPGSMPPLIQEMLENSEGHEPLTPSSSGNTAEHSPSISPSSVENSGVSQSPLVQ
# Sequence of human Peroxisome Proliferator-activated Receptor delta (PPARd), PPARD (gene 5467) (Q03181 whole entry, looked up, the tested form may be a part): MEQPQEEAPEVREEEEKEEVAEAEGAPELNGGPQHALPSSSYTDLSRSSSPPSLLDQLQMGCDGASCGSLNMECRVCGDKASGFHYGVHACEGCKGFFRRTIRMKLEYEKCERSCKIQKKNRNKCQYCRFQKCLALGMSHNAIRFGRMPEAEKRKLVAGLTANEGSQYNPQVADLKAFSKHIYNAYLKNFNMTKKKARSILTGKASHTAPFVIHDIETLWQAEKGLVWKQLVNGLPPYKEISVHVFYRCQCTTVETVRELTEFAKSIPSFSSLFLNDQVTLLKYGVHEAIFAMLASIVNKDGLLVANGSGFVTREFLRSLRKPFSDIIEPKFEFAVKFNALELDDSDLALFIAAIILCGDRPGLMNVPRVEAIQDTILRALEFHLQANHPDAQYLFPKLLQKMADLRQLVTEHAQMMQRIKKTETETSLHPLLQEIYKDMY
smiles,measurement,setting,value
CC(C)[C@H](C(=O)OC(C#N)c1cccc(Oc2ccccc2)c1)c1ccc(OC(F)F)cc1 (stereo partly drawn),outcome,[1],inactive
same,outcome,[2],inactive
same,outcome,[3],inactive
same,outcome,[4],inactive
same,outcome,[5],inactive
same,outcome,[6],inactive
same,outcome,[7],inactive
same,outcome,[8],inactive
same,outcome,[9],inactive
same,outcome,[10],inactive
same,outcome,[11],inactive
same,outcome,[12],inactive
CN(N=O)C(N)=O,outcome,[1],inactive
same,outcome,[2],inactive
same,outcome,[3],inactive
same,outcome,[4],inactive
same,outcome,[5],inactive
same,outcome,[6],inactive
same,outcome,[7],inactive
same,outcome,[8],inactive
same,outcome,[9],inactive
same,outcome,[11],inactive
same,outcome,[13],inactive
Brc1ccc(Oc2c(Br)cc(Br)cc2Br)c(Br)c1,outcome,[1],inactive
same,outcome,[2],inactive
same,outcome,[3],inactive
same,outcome,[4],inactive
same,outcome,[5],inactive
same,outcome,[6],inactive
same,outcome,[7],inactive
same,outcome,[8],inactive
same,outcome,[9],inactive
same,outcome,[10],inactive
same,outcome,[11],inactive
same,outcome,[12],inactive
same,outcome,[13],inactive
Nc1c(Oc2ccccc2)cc(O)c2c1C(=O)c1ccccc1C2=O,outcome,[1],inactive
same,outcome,[2],inactive
same,outcome,[3],inactive
same,outcome,[4],inactive
same,outcome,[5],inactive
same,outcome,[7],inactive
same,outcome,[9],inactive
same,outcome,[11],inactive
same,outcome,[14],inactive
same,outcome,[15],inactive
same,AC50,[16],10 µM (active)
same,outcome,[13],inactive
same,outcome,[17],inactive
same,outcome,[18],inactive
C=CCOC(N)=O,outcome,[1],inactive
same,outcome,[2],inactive
same,outcome,[3],inactive
same,outcome,[4],inactive
same,outcome,[5],inactive
same,outcome,[6],inactive
same,outcome,[7],inactive
same,outcome,[8],inactive
same,outcome,[9],inactive
same,outcome,[10],inactive
same,outcome,[11],inactive
same,outcome,[19],inactive
CCCCC(CC)COC(=O)Cl (stereo not drawn),outcome,[1],inactive
same,outcome,[2],inactive
same,outcome,[4],inactive
same,outcome,[5],inactive
same,outcome,[6],inactive
same,outcome,[7],inactive
same,outcome,[8],inactive
same,outcome,[9],inactive
same,outcome,[10],inactive
same,outcome,[11],inactive
CCOC(=O)c1ccccc1S(=O)(=O)NC(=O)Nc1nc(Cl)cc(OC)n1,outcome,[1],inactive
same,outcome,[2],inactive
same,outcome,[4],inactive
same,outcome,[5],inactive
same,outcome,[6],inactive
same,outcome,[7],inactive
same,outcome,[8],inactive
same,outcome,[9],inactive
same,outcome,[11],inactive
same,outcome,[12],inactive
same,outcome,[13],inactive
CC(C)[C@@H](Nc1ccc(C(F)(F)F)cc1Cl)C(=O)OC(C#N)c1cccc(Oc2ccccc2)c1 (stereo partly drawn),outcome,[1],inactive
same,outcome,[2],inactive
same,outcome,[4],inactive
same,outcome,[5],inactive
same,outcome,[6],inactive
same,outcome,[7],inactive
same,outcome,[8],inactive
same,outcome,[9],inactive
same,AC50,[10],17.1 µM (active)
same,outcome,[11],inactive
same,outcome,[18],inactive
FC(F)OCC(F)(F)C(F)(F)F,outcome,[1],inactive
same,outcome,[2],inactive
same,outcome,[5],inactive
same,outcome,[6],inactive
same,outcome,[7],inactive
same,outcome,[8],inactive
same,outcome,[9],inactive
same,outcome,[10],inactive
same,outcome,[11],inactive
same,outcome,[12],inactive
O=C(CCl)Nc1ccccc1,outcome,[1],inactive
same,outcome,[2],inactive
same,outcome,[4],inactive
same,AC50,[5],100 µM (active)
same,AC50,[6],35.2 µM (active)
same,AC50,[7],26.9 µM (active)
same,AC50,[10],2.21 µM (active)
same,AC50,[11],8.75 µM (active)
same,AC50,[12],7.86 µM (active)
same,outcome,[13],inactive
same,outcome,[19],inactive
O=C(NC(=O)c1c(F)cccc1F)Nc1ccc(Cl)cc1,outcome,[1],inactive
same,outcome,[2],inactive
same,outcome,[4],inactive
same,outcome,[5],inactive
same,outcome,[7],inactive
same,outcome,[9],inactive
same,outcome,[10],inactive
same,outcome,[11],inactive
